# Results reported in PubChem BioAssay (Tox21).
# “And” between values parts separate entries of the source, which are not always exact repeats. Equal entries are not always repeated. Records with an inconclusive call do not appear. A call without a number means that no potency is given here. Some compounds were tested as several samples or in several runs, with calls that do not always agree. The source made the active and inactive calls. Calls follow the shape of the dose curve; as a rule, active = well fitted curve in the direction sought with a large enough effect in the repeat runs; inconclusive = weak or mixed curves; inactive = no such curve, though single readings can be large; an effect the other way counts as inactive or inconclusive.
# Assay: qHTS assay to identify small molecule antagonists of the retinoid acid receptor (RAR) signaling pathway - cell viability counter screen (AID 1159551); also: nearly all actives have a fitted effect of over 35% in size
# Conditions: C3RL4 cells viability, ATP luminescence (CellTiter-Glo), 6 h; series mostly up to 92.4 µM; activity change, negative = cytotoxicity: at the top concentration
# How it was run: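 Luminescent ATP quantitation (CellTiter-Glo) gave cell viability in C3RL4 cells exposed to test chemicals for 6 h at 37 C alongside 1 uM final retinol.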
# Potency is read from the fitted curve at half-maximal effect.
SMILES,Potency,"activity change, negative = cytotoxicity"
COc1ccc(C=O)cc1OC,inactive,
CC(C)=CC1C(C(=O)OCc2cccc(Oc3ccccc3)c2)C1(C)C (centres undefined),inactive,
Oc1ccc(Cl)cc1Cl,inactive,
CC(C)(c1ccccc1)c1ccc(O)cc1,,-8.08% (inactive)
Nc1ccc2ccccc2c1,inactive,
N#Cc1c(Cl)c(Cl)c(Cl)c(C#N)c1Cl,37.8 µM (active) and 38.6 µM (active),
CCOC(=O)c1ccccc1N,inactive,
CN(C)c1ccccc1,inactive,
COP(=S)(OC)Oc1ccc(Sc2ccc(OP(=S)(OC)OC)cc2)cc1,inactive,
CCCCSP(=O)(SCCCC)SCCCC,inactive,
CC(C)(c1ccc(OCC2CO2)cc1)c1ccc(OCC2CO2)cc1 (centres undefined),inactive,
Brc1ccc(Br)cc1,inactive,
CSc1nc(NC(C)C)nc(NC(C)C)n1,inactive,
Clc1ccc(C(Cl)(Cl)Cl)cc1,inactive,
[CH3][Sn]([Cl])([Cl])[Cl],inactive,
Nc1ncn[nH]1,inactive,
CC(O)CN(CC(C)O)CC(C)O (centres undefined),inactive,
CCCCOCC1CO1 (centres undefined),inactive,
N#CC(c1ccccc1)c1ccccc1,inactive,

SMILES,Potency,"activity change, negative = cytotoxicity"
O=P(OCCCl)(OCCCl)OCCCl,inactive,
CCCCC(C#N)(Cn1cncn1)c1ccc(Cl)cc1 (centres undefined),inactive,
CC(C)COC(=O)c1ccccc1C(=O)OCC(C)C,inactive,
CCOP(=S)(OCC)OP(=S)(OCC)OCC,inactive,
Cc1ccc(N=CN(C)C=Nc2ccc(C)cc2C)c(C)c1,inactive,
C[C@]12CC[C@H]3[C@@H](CCC4=CC(=O)CC[C@@H]43)[C@@H]1CC[C@@H]2O,inactive,
ClCC(Cl)CCl,inactive,
CC1CC(=O)O1 (centres undefined),inactive,
CCOP(=S)(OCC)SCn1c(=O)oc2cc(Cl)ccc21,inactive,
COC(=O)Nc1nc2ccccc2[nH]1,inactive,
Clc1ccccc1-c1nnc(-c2ccccc2Cl)nn1,inactive,
Clc1cccc(Cl)c1,,0.425% (inactive)
OC(c1ccc(Cl)cc1)(c1cncnc1)c1ccccc1Cl (centres undefined),inactive,
CCCCCCCCCc1ccc(O)cc1,inactive,
CC1=C(C(=O)Nc2ccccc2)SCCO1,inactive,
CCOP(=O)(OCC)OCC,inactive,
ClC(Cl)=C(Cl)C(Cl)=C(Cl)Cl,inactive,
CNC(=O)Oc1cccc2c1OC(C)(C)C2,inactive,
O=NN1CCOCC1,inactive,

# Assay: qHTS assay to identify small molecule antagonists of the retinoic acid receptor (RAR) signaling pathway (AID 1159552; also: nearly all actives have a fitted effect of over 50% in size)
# Conditions: C3RL4 RARE luciferase reporter, retinol-stimulated, 6 h; series mostly up to 92.4 µM; activity, negative = inhibition: at the top concentration
# How it was run: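 Overnight-plated C3RL4 reporter cells get compound, then retinol to 1 uM final; plates sit 6 hr at 37 C, 5% CO2. A luciferase reagent is added and light output recorded after 30 min at room temperature.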
SMILES,Potency,"activity, negative = inhibition"
COc1ccc(C=O)cc1OC,inactive,
CC(C)=CC1C(C(=O)OCc2cccc(Oc3ccccc3)c2)C1(C)C (centres undefined),inactive,
Oc1ccc(Cl)cc1Cl,inactive,
CC(C)(c1ccccc1)c1ccc(O)cc1,61.1 µM (active),
Nc1ccc2ccccc2c1,inactive,
N#Cc1c(Cl)c(Cl)c(Cl)c(C#N)c1Cl,3 µM (active) and 3.06 µM (active),
CCOC(=O)c1ccccc1N,inactive,
CN(C)c1ccccc1,inactive,
COP(=S)(OC)Oc1ccc(Sc2ccc(OP(=S)(OC)OC)cc2)cc1,inactive,
CCCCSP(=O)(SCCCC)SCCCC,inactive,
CC(C)(c1ccc(OCC2CO2)cc1)c1ccc(OCC2CO2)cc1 (centres undefined),,-2.92% (inactive)
Brc1ccc(Br)cc1,inactive,
CSc1nc(NC(C)C)nc(NC(C)C)n1,,-6.48% (inactive)
Clc1ccc(C(Cl)(Cl)Cl)cc1,inactive,
[CH3][Sn]([Cl])([Cl])[Cl],inactive,
Nc1ncn[nH]1,,14% (inactive)
CC(O)CN(CC(C)O)CC(C)O (centres undefined),inactive,
CCCCOCC1CO1 (centres undefined),,-2.46% (inactive)
N#CC(c1ccccc1)c1ccccc1,inactive,

SMILES,Potency,"activity, negative = inhibition"
O=P(OCCCl)(OCCCl)OCCCl,,8.96% (inactive)
CCCCC(C#N)(Cn1cncn1)c1ccc(Cl)cc1 (centres undefined),inactive,
CC(C)COC(=O)c1ccccc1C(=O)OCC(C)C,inactive,
CCOP(=S)(OCC)OP(=S)(OCC)OCC,inactive,
Cc1ccc(N=CN(C)C=Nc2ccc(C)cc2C)c(C)c1,,1.19% [at 42.5 µM] (inactive)
C[C@]12CC[C@H]3[C@@H](CCC4=CC(=O)CC[C@@H]43)[C@@H]1CC[C@@H]2O,48.1 µM (active),
ClCC(Cl)CCl,inactive,
CC1CC(=O)O1 (centres undefined),inactive,
CCOP(=S)(OCC)SCn1c(=O)oc2cc(Cl)ccc21,inactive,
COC(=O)Nc1nc2ccccc2[nH]1,inactive,
Clc1ccccc1-c1nnc(-c2ccccc2Cl)nn1,inactive,
Clc1cccc(Cl)c1,,1.73% (inactive)
OC(c1ccc(Cl)cc1)(c1cncnc1)c1ccccc1Cl (centres undefined),27.8 µM (active) and inactive,
CCCCCCCCCc1ccc(O)cc1,inactive,
CC1=C(C(=O)Nc2ccccc2)SCCO1,inactive,
CCOP(=O)(OCC)OCC,inactive,
ClC(Cl)=C(Cl)C(Cl)=C(Cl)Cl,inactive,
CNC(=O)Oc1cccc2c1OC(C)(C)C2,,3.17% (inactive)
O=NN1CCOCC1,inactive,

# Assay: qHTS assay to identify small molecule agonists of the retinoic acid receptor (RAR) signaling pathway (AID 1159553)
# Conditions: C3RL4 RARE luciferase reporter, agonist, 6 h; activation: at 73.3 µM (top of the series) unless noted
# How it was run: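 Luminescence from a RARE-driven luciferase reporter in C3RL4 cells served as the read-out, measured after 30 min with detection reagent at room temperature. Compounds in DMSO were applied for 6 hr at 37 C following overnight seeding.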
SMILES,activation,Potency
COc1ccc(C=O)cc1OC,-6.5% (inactive),
CC(C)=CC1C(C(=O)OCc2cccc(Oc3ccccc3)c2)C1(C)C (centres undefined),,inactive
Oc1ccc(Cl)cc1Cl,,inactive
CC(C)(c1ccccc1)c1ccc(O)cc1,,inactive
Nc1ccc2ccccc2c1,,33.2 µM (active)
N#Cc1c(Cl)c(Cl)c(Cl)c(C#N)c1Cl,,847 nM (active) and 486 nM (active)
CCOC(=O)c1ccccc1N,,inactive
CN(C)c1ccccc1,,inactive
COP(=S)(OC)Oc1ccc(Sc2ccc(OP(=S)(OC)OC)cc2)cc1,,61.1 µM (active) and inactive
CCCCSP(=O)(SCCCC)SCCCC,,inactive
CC(C)(c1ccc(OCC2CO2)cc1)c1ccc(OCC2CO2)cc1 (centres undefined),,inactive
Brc1ccc(Br)cc1,-0.637% (inactive),
CSc1nc(NC(C)C)nc(NC(C)C)n1,,inactive
Clc1ccc(C(Cl)(Cl)Cl)cc1,3.71% (inactive),
[CH3][Sn]([Cl])([Cl])[Cl],,inactive
Nc1ncn[nH]1,,inactive
CC(O)CN(CC(C)O)CC(C)O (centres undefined),,inactive
CCCCOCC1CO1 (centres undefined),,inactive
N#CC(c1ccccc1)c1ccccc1,,inactive

SMILES,activation,Potency
O=P(OCCCl)(OCCCl)OCCCl,,inactive
CCCCC(C#N)(Cn1cncn1)c1ccc(Cl)cc1 (centres undefined),,inactive
CC(C)COC(=O)c1ccccc1C(=O)OCC(C)C,-2.44% (inactive),
CCOP(=S)(OCC)OP(=S)(OCC)OCC,0.676% [at 94.8 µM] (inactive),
Cc1ccc(N=CN(C)C=Nc2ccc(C)cc2C)c(C)c1,,inactive
C[C@]12CC[C@H]3[C@@H](CCC4=CC(=O)CC[C@@H]43)[C@@H]1CC[C@@H]2O,,inactive
ClCC(Cl)CCl,,inactive
CC1CC(=O)O1 (centres undefined),,inactive
CCOP(=S)(OCC)SCn1c(=O)oc2cc(Cl)ccc21,,inactive
COC(=O)Nc1nc2ccccc2[nH]1,7.74% (inactive),
Clc1ccccc1-c1nnc(-c2ccccc2Cl)nn1,,6.8 µM (active)
Clc1cccc(Cl)c1,,inactive
OC(c1ccc(Cl)cc1)(c1cncnc1)c1ccccc1Cl (centres undefined),-4.12% [at 94.8 µM] (inactive),
CCCCCCCCCc1ccc(O)cc1,,19.5 µM (active)
CC1=C(C(=O)Nc2ccccc2)SCCO1,,15.6 µM (active)
CCOP(=O)(OCC)OCC,,inactive
ClC(Cl)=C(Cl)C(Cl)=C(Cl)Cl,,inactive
CNC(=O)Oc1cccc2c1OC(C)(C)C2,,inactive
O=NN1CCOCC1,,inactive
